Consider 88 sequences from the supplement of paper PMC11417369.

In all, about 25,000 sequences were measured (“ln(normalized median fluorescence intensity)”: median about 9.7, highest 2% from about 11 on). What follows is part of a selection rich in the highest values, with near analogues and random picks from the rest.

The test system of this assay is PfAP2-HC AP2 domain (GST-tagged). As to the kind of experiment: gcPBM binding intensity (ln(normalized median fluorescence intensity)); higher = stronger DNA binding. An outline of the steps: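 In this array assay, P. falciparum DNA-binding domains with a GST tag, expressed in E. coli, were applied for 1 h to primer-extended double-stranded 36-bp intergenic genomic probes and negative controls on an Agilent 4 × 180k array. Bound protein was visualised with Alexa488 anti-GST antibody at 488 nm. Binding intensity is the highest Masliner-normalised natural-log median intensity across replicate spots of either probe orientation.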
Regarding “AAATATAAATATACTCGTACATATATATATATATAT [XGTACX_site6940]”, the “gcPBM binding intensity (ln)” value came to 9.72. Take “AAGTTCAAAATAAATGGTACAGAAGTATATATATCA [XGTACX_site174]”: the “gcPBM binding intensity (ln)” value was found to be 9.75. The value for “TACATACACAGACACACACACATATATATATATATA [CACACA_site3557]” was 10.9; that for “AAAAAAAAAAAAAAAAGTACTAATTGAATATTAAAC [XGTACX_site3383]” was 9.44. The value for “GGATATAACAAACACACACACACATATATATATATT [CACACA_site4141]” was 11.2; that for “AGAACAATTCTGTGGTGTACCAAAAAAAATTTAATT [XGTACX_site8082]” was 9.8.

Consider “TATTTCATCTTTTAAGAAGGTACCCATATGTCATAT [GTGCAC_negctrl_site403]”, for which the “gcPBM binding intensity (ln)” value was determined as 9.57. In the case of “AAAAATTCCAGACACACACACACATATAAATAAATA [CACACA_site1232]”, the “gcPBM binding intensity (ln)” value was 11.1. On to “AACTATAACTAAAAAAATCACATAAAATATTTTATT [TGCATGCA_negctrl_site363]”, for which the “gcPBM binding intensity (ln)” value came out at 9.46. To “ATAAAATTTATATAAGCACACAAATATATATTTATA [CACACA_site9083]” belongs 9.7; to “TATAACATAAAACACACACACATACATACACAAAAA [CACACA_site1804]”, 11; to “ATAAATAAAGGACACACACACACACTAGAAAAAAAA [CACACA_site5450]”, 11.1. The value for “TATATATACATATACACACACACACCCATATATATA [CACACA_site2246]” was 11.1; that for “CACAACATATATATATATATATATATATATATGTGT [CACACA_negctrl_site28]” was 9.39. To “AAGTATTACAACCACACACACACCTATATATTATAT [CACACA_site4158]” belongs 10.6; to “TCAAAGCACAGATACACACACATATATATATATATA [CACACA_site287]”, 10.1; to “TTTCCTTACCCTTTCCTGGTGTAGAAATTATACTCT [TGCATGCA_negctrl_site116]”, 9.61.

As to “GGCAACATTTGAAACACACACACATACAAACAAACA [CACACA_site3307]”, the “gcPBM binding intensity (ln)” value was found to be 10.3.

As to “GAAAAGTATAAAAAACGTACAAGTTTTATTTTCACA [XGTACX_site4604]”, the “gcPBM binding intensity (ln)” value was 9.58. To “TGGTAATACCCATACACACACACATACCCATATATA [CACACA_site5509]” belongs 10.3; to “TATACACGCGGACACACACACACACGCAAAAAAAAA [CACACA_site6377]”, 10.5; to “TAACTTTTTTTTTTTTTTTTTTAACTTTTATGTAAT [GTGCAC_negctrl_site156]”, 9.45. As to “TGCAAGGAAAAACACACACACACATAAATGTATATA [CACACA_site751]”, the “gcPBM binding intensity (ln)” value is 10.4. The value for “TATAAATATACAAACACACATACAAACATATATATA [CACACA_site1120]” was 10.2.

As for “TCATAGTAGAAACACACACACACACCCATATATATA [CACACA_site1737]”, the “gcPBM binding intensity (ln)” value amounted to 11.3. For the sequence “TAAATATAAAAATGCACACACACAAAAAAAAAAAAA [CACACA_site895]”, the “gcPBM binding intensity (ln)” value is 11.4. The value for “CAAATACACCAACACACACACACAAAAAAAAAAAAA [CACACA_site514]” was 11.3. The value for “TTATACTAAATGAACACACACACATCTATATTTATA [CACACA_site6199]” was 10.3; that for “TATCTCATAGTATACACACACACACCCACCCATATA [CACACA_site1739]” was 10.7; that for “TATATAAAGAAACACACACACACCTTATAATTATTA [CACACA_site4062]” was 11.2. In the case of “GAAATATTTAGACACACACACAAACATATAAATATA [CACACA_site6980]”, the “gcPBM binding intensity (ln)” value turned out to be 11.1. “TGCACCCACCAACACACACACAACTAAAAAATAATG [CACACA_site2566]”: the “gcPBM binding intensity (ln)” value was found to be 10.5.

Consider “AAAAAAAAAAAACACACACACACACTAATACATACA [CACACA_site8135]”, for which the “gcPBM binding intensity (ln)” value is 10.6. For “AAAAGAAAAAGAAAAACACACATAAATATAAATATA [CACACA_site1879]”, the “gcPBM binding intensity (ln)” value turned out to be 10.2.

With “AAAAATTAAATAAATTTACACACTAATAATTACATA [CACACA_site8260]”, the “gcPBM binding intensity (ln)” value amounted to 9.63. “TTATACGATAATATGACACACAATACAAAAATGTAA [CACACA_site1918]”: the “gcPBM binding intensity (ln)” value is 9.86. To “TTAGGACAAAAAAAAATAAAAATAAAATAAAATAAT [CACACA_negctrl_site1613]” belongs 9.61; to “TAGGGATTATACCACACACACATACACATAAATATA [CACACA_site3178]”, 10.3. “AATCCTTACAGACACACACACACGAATAAATAAAAA [CACACA_site480]”: the “gcPBM binding intensity (ln)” value amounted to 10.6. As to “TTTTTTTTGTGTTCAAGTACAAAATTTTAAAGGTCA [XGTACX_site4011]”, the “gcPBM binding intensity (ln)” value was found to be 9.26.

Turning to “ACGTACTGCCCTAAAGTGCATATATAATATAAACGA [GTGCAC_site9911]”, the “gcPBM binding intensity (ln)” value was 9.52. To “TATAAGCAAAAACACACACACATATATATATATATA [CACACA_site3804]” belongs 10.2; to AAAATAATTTTATAGTTGCACTATATCGTATACAAT, 9.71; to “AACAAAAATGAAAAAACACACATAACATATATAAAT [CACACA_site740]”, 10.1. On to “AAGAAAAAAAAAATTACACACTGCGGACATACACAA [CACACA_site4838]”, for which the “gcPBM binding intensity (ln)” value is 9.98. To “ACAAAATAAAAACACACACACAAACACAAAAAAATA [CACACA_site3390]” belongs 11.4. For “TTTTTTTCTTTATTAGCACACATAATATTATATATG [CACACA_site8841]”, the “gcPBM binding intensity (ln)” value was 9.79. Turning to “AAATGTAAATTTATCCGTACATATATATATTTATAT [XGTACX_site7024]”, the “gcPBM binding intensity (ln)” value turned out to be 9.73. To “CCCTTAATATAAAGCACACATATATATAATATATAT [CACACA_site4439]” belongs 9.79; to “AATAAGCAGAAACACACACACAAAAAAAAAAAAAAA [CACACA_site719]”, 10.1; to “AAAAAAAACAGACACACACACATAAATATAAATAAA [CACACA_site6214]”, 10.5. On to “AATAAATATATATTCACACACAAACATATATATATA [CACACA_site4023]”, for which the “gcPBM binding intensity (ln)” value turned out to be 10.

As to “AAAAAACACAGACACACACACATATACATACATACA [CACACA_site2666]”, the “gcPBM binding intensity (ln)” value stood at 10.7.

Regarding “CACTAAAATAAACACACACACACACCGATATATATA [CACACA_site9379]”, the “gcPBM binding intensity (ln)” value is 10.8. For the sequence “CACAGACACGGACACACACACACACCCACATATATA [CACACA_site4355]”, the “gcPBM binding intensity (ln)” value came to 11.5. To “AACAAATACAGACACACACACACACTAATAAAAAAA [CACACA_site8067]” belongs 11.6; to “GAATATAAACATATTACACACATCTATCTGTACATT [CACACA_site5114]”, 9.97.

As for “TAATAAACTTAAAAATGTACATATATTTATTATTAC [XGTACX_site4321]”, the “gcPBM binding intensity (ln)” value was 9.61. Regarding “AAAAAAACATGAAACACACACAAATATTTATTTATA [CACACA_site6967]”, the “gcPBM binding intensity (ln)” value came out at 10.2. The value for “TGTAGTCTGGAGAAGAGTACACAGTATCTGGTAGCT [XGTACX_site2036]” was 9.72; that for “CACCCATAGAAACACACACACGCATAAAAAAAAAAA [CACACA_site1513]” was 10.7; that for “AAAAAAAACGGACACACACACATAAATATATATAAA [CACACA_site4260]” was 11.3. “AAAAAAAACGGACACACACACATACAAAATATATAT [CACACA_site4910]”: the “gcPBM binding intensity (ln)” value came to 10.8.

Consider “ATATATATTTATTTATGTACGAATAAATTTACGAAT [XGTACX_site5190]”, for which the “gcPBM binding intensity (ln)” value worked out at 9.51. The value for “AAGAAAATTAACCCATGTACTTATGTAGATAGCAAG [XGTACX_site1049]” was 9.87; that for “AAGAAAAGCATAGATGCACACATATATATATATATA [CACACA_site8675]” was 10.5; that for “ATATAGAAAATGCATACACACTTTATATATATATTT [CACACA_site4658]” was 9.9. The value for “TGATAAATATGGAGCACACACACATAAACATACATA [CACACA_site420]” was 10.4. To “ATATTAATTATAACTTGTACGTAAAAGGAAAACAAT [XGTACX_site3269]” belongs 9.76. For “TGTACAAATATGTACACACACACATATATATATATA [CACACA_site584]”, the “gcPBM binding intensity (ln)” value worked out at 10.3.

Turning to ATAAGCATCTTTTGTGTGCACATAACAAAAAAAAAA, the “gcPBM binding intensity (ln)” value was 9.85. To “ATAAAAAAAAGACACACACACATATATATATATATA [CACACA_site3073]” belongs 10.3; to “TATATTTCAGGGGGGAGTACAAATTTTTTTATATAA [XGTACX_site1600]”, 10. As to “AGTATACACGAACACACACACACATATATAAATATA [CACACA_site6913]”, the “gcPBM binding intensity (ln)” value came out at 10.7.

In the case of “AAAGCACCCAGGCACACACACAAAGGAAAAGAAAAA [CACACA_site232]”, the “gcPBM binding intensity (ln)” value worked out at 11. To “CAACAAAATAAACACACACACACAAACACAAAAAAA [CACACA_site5806]” belongs 11.4; to “AAAAAAAAAAAAAAGACACACATATATATATATATA [CACACA_site633]”, 9.63; to “CATACAGATATATATACACACATACAGATAAATACA [CACACA_site4592]”, 9.95. To “TGCACAAAATTATGCACACACCTAAAATTAATTTTT [CACACA_site5596]” belongs 9.8; to “TATACTCAGAAACACACACACACACCCAAAAAAAAA [CACACA_site4434]”, 11.1; to “ACATACGAAAATTGGAAGGATAGATAAAAAGAAAAT [CACACA_negctrl_site51]”, 9.66.

As to “CACGCGCCCGGACACACACACACACCCATATATATA [CACACA_site5251]”, the “gcPBM binding intensity (ln)” value is 11.3. Regarding “TTTATTTTGTTTTCTTGTACATAAATAATTACATAT [XGTACX_site4227]”, the “gcPBM binding intensity (ln)” value was 9.86. To “TAACTTGAATGGATATGTACATATATATATATATAT [XGTACX_site5990]” belongs 10; to “TTTTTCATAAATATATGTACATATATTTTATATAAC [XGTACX_site3402]”, 9.66. Regarding “TGTTTCTAAGAATTTACACACAAAATATTTCTACAT [CACACA_site7846]”, the “gcPBM binding intensity (ln)” value was 9.9.

On to “GGTATATTAAAATAGGTGCATAAAACTAAGAGAAAA [GTGCAC_site9781]”, for which the “gcPBM binding intensity (ln)” value turned out to be 9.73.

With “TTAATAACAAAATAAACACACATATATAAATACACA [CACACA_site6849]”, the “gcPBM binding intensity (ln)” value is 10.5.
